According to PubChem BioAssay (EPA / NIEHS):
Inconclusive results are not listed. The source made the active and inactive calls. How the source made its calls, unless noted: active means hit-call score of the fitted dose curve at least 0.9, where 1 is the maximum; inactive means score below 0.9.

Key:
[1] = ATG_CRE_CIS: Attagene CIS-FACTORIAL HepG2 Assay for human cAMP Responsive Element (CRE) binding protein 3 (AID 2282926); settings: HepG2 CRE cis-reporter, Attagene multiplexed mRNA; actives raise or lower the signal
In short: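 Human liver HepG2, transient MRTU transfection, 24 h compound exposure. Total RNA → oligo(dT) RT → PCR → 6-FAM primer extension → HpaI cut → CE. Activity called both directions vs DMSO.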

[2] = ATG_DR4_LXR_CIS: Attagene CIS-FACTORIAL HepG2 Assay for human Liver X Receptor (LXR), DR4 submotif (AID 2282929); settings: HepG2 Attagene DR4 cis-reporter, mRNA transcription; actives raise or lower the signal
In short: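 Measures endogenous transcription factor activity via a DR4-driven reporter transcript in human HepG2 cells. Compounds incubated 24 h; mRNA quantified by RT-PCR and capillary electrophoresis, analysed as gain or loss of signal versus DMSO.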

[3] = ATG_AP_1_CIS: Attagene CIS-FACTORIAL HepG2 Assay for human Activator Protein 1 (AP-1) (AID 2282931); settings: HepG2 Attagene cis-factorial AP-1 reporter mRNA; actives raise or lower the signal
In short: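 Bidirectional concentration-response fitting against DMSO controls. Underlying signal: reporter mRNA from cis-promoter constructs in transiently transfected HepG2, measured after 24 h by RT-PCR and capillary electrophoresis.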

[4] = ATG_Ets_CIS: Attagene CIS-FACTORIAL HepG2 Assay for human Erythroblast Transformation Specific (ETS) (AID 2282941); settings: HepG2 ETS cis-reporter transcription, actives raise or lower the signal
In short: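 Human HepG2 hepatoma cells were transiently transfected with promoter-driven reporter constructs and treated for 24 hours. Reporter transcripts were quantified by RT-PCR with fluorescent primer extension; bidirectional curve fitting used DMSO as reference.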

[5] = target: Hypoxia-inducible factor 1-alpha (Homo sapiens) (UniProt Q16665); experiment: ATG_HIF1a_CIS: Attagene CIS-FACTORIAL HepG2 Assay for human Hypoxia Inducible Factor 1 (HIF1A) (AID 2282951); settings: HepG2 Attagene cis-factorial HIF1a reporter transcription; actives raise or lower the signal
Hypoxia-inducible factor 1-alpha (Homo sapiens), sequence (Q16665 whole entry, looked up): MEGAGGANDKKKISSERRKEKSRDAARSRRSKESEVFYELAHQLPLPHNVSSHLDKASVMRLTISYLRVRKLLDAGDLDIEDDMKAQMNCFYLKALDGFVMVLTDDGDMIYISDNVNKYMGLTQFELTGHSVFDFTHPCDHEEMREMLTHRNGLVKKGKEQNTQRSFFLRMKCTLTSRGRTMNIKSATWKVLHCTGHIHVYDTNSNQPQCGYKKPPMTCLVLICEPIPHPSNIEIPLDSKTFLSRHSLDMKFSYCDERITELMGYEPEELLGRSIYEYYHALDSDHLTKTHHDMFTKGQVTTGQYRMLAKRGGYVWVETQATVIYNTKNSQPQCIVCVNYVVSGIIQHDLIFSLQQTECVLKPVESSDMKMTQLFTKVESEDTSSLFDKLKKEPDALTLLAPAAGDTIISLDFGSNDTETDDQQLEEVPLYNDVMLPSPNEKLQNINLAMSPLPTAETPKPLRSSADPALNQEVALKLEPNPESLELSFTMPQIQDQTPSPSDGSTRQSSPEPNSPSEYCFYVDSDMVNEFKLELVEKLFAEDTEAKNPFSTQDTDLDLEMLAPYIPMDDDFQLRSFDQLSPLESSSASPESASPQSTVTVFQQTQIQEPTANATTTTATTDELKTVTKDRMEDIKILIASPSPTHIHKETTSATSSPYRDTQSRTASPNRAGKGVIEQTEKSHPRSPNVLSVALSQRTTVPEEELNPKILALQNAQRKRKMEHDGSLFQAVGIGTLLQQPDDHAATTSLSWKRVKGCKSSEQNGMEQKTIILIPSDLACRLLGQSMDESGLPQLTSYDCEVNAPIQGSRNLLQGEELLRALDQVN
In short: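 In this multiplexed cell assay, HepG2 cells bearing transfected cis reporters are dosed for 24 h and reporter mRNA is read by RT-PCR plus capillary electrophoresis; signal increases and decreases are both scored against DMSO.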

[6] = target: Heat shock factor protein 1 (Homo sapiens) (UniProt Q00613); experiment: ATG_HSE_CIS: Attagene CIS-FACTORIAL HepG2 Assay for human Heat Shock Transcription Factor 1 (HSE) (AID 2282953); settings: HepG2 HSE cis-reporter, Attagene RNA transcription; actives raise or lower the signal
Heat shock factor protein 1 (Homo sapiens), sequence (Q00613 whole entry, looked up, the tested form may be a part): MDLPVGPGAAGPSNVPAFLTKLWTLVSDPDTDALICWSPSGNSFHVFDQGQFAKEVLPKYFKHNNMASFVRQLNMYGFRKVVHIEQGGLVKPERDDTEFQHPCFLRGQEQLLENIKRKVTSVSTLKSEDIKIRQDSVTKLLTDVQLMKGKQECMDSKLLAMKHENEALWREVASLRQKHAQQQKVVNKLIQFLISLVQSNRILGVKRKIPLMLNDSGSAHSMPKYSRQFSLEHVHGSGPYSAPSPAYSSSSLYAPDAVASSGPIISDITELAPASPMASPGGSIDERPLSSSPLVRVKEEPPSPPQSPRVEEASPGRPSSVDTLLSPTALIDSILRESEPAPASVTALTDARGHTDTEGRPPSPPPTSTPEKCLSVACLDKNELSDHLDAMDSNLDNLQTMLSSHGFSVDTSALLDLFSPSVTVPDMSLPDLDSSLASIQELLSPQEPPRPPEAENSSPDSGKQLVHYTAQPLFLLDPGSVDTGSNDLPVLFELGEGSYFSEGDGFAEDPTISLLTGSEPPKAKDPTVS
In short: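 Endogenous transcription factor activity captured via cis-promoter reporter units transfected into HepG2; treatment lasted 24 h. Fluorescence intensity of reporter fragments analysed with bidirectional curve fitting, DMSO baseline.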

[7] = target: Signal transducer and activator of transcription 3 (Homo sapiens) (UniProt P40763); experiment: ATG_STAT3_CIS: Attagene CIS-FACTORIAL HepG2 Assay for human Signal Transducer and Activator of Transcription 3 (STAT3) (AID 2282963); settings: HepG2, Attagene cis-factorial STAT3 reporter transcription; actives raise or lower the signal
Signal transducer and activator of transcription 3 (Homo sapiens), sequence (P40763 whole entry, looked up): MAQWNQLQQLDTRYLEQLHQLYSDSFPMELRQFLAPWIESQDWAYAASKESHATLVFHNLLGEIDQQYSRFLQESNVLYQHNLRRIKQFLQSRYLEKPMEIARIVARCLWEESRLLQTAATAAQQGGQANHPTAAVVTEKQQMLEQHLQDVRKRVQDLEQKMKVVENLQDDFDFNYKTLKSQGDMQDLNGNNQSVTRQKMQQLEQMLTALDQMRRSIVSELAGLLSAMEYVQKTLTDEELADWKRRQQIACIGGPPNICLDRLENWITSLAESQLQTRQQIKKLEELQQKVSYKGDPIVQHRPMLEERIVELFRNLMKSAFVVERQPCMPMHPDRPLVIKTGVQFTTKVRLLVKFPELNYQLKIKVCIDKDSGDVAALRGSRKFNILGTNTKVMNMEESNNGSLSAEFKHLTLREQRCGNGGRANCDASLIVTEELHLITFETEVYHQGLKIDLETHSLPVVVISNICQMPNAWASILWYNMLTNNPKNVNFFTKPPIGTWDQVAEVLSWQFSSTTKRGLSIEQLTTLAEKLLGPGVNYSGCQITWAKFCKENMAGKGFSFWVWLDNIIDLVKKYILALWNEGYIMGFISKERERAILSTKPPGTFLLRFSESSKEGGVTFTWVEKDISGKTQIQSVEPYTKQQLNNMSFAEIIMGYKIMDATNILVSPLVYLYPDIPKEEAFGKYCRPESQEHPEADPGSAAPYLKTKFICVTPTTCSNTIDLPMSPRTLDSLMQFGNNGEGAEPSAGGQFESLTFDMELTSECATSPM
In short: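 HepG2 cells transiently transfected with cis-element-driven multiple reporter transcription units; after 24 h chemical exposure, reporter mRNA measured by RT-PCR, 6-FAM primer-extension labelling, HpaI digestion and capillary electrophoresis. Bidirectional fitting versus DMSO baseline.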

[8] = ATG_TA_CIS: Attagene CIS-FACTORIAL HepG2 Assay for human TA Basal Promoter (AID 2282964); settings: HepG2 Attagene CIS-factorial TA basal promoter reporter; actives raise or lower the signal
In short: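 Fluorescence from labelled RT-PCR reporter fragments, separated by capillary electrophoresis, gives the signal. Cells: HepG2 transiently carrying multiple reporter units, 24 h chemical dosing. Gain or loss relative to DMSO.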

[9] = ATG_TCF_b_cat_CIS: Attagene CIS-FACTORIAL HepG2 Assay for human T-Cell-Factor with beta-catenin (TCF/b-cat) (AID 2282965); settings: HepG2 TCF/beta-catenin cis-reporter transcription, actives raise or lower the signal
In short: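 Using capillary electrophoresis as the read-out, labelled reporter cDNA fragments from transiently transfected HepG2 were sized and quantified. Exposure lasted 24 hours; activity in either direction was referenced to DMSO.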

[10] = ATG_TAL_CIS: Attagene CIS-FACTORIAL HepG2 Assay for human TAL Basal Promoter (AID 2282966); settings: HepG2 Attagene cis-factorial TAL promoter reporter; actives raise or lower the signal;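 further: background control endpoint measuring basal TAL promoter reporter mRNA not a specific factor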
In short: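 Fluorescence of labelled reporter cDNA fragments, resolved by capillary electrophoresis, gave the readout. Human HepG2 liver cells carried transiently transfected cis-element reporter units and were treated for 24 hours; activity was fitted bidirectionally against DMSO.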

[11] = target: X-box-binding protein 1 (Homo sapiens) (UniProt P17861); experiment: ATG_Xbp1_CIS: Attagene CIS-FACTORIAL HepG2 Assay for human X-box Binding Protein 1 (XBP1) (AID 2282972); settings: HepG2 XBP1 cis-element reporter, Attagene multiplex; actives raise or lower the signal
X-box-binding protein 1 (Homo sapiens), sequence (P17861 whole entry, looked up, the tested form may be a part): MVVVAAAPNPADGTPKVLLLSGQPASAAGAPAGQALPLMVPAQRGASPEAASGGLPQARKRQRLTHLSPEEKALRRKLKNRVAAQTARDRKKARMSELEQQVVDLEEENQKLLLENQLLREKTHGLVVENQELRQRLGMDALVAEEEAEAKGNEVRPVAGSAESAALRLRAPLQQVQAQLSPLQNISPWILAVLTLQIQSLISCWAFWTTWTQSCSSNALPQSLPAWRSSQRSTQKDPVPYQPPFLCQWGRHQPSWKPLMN
In short: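 Fluorescence-labelled cDNA fragments from reporter transcripts, separated by capillary electrophoresis, give the signal. Source: HepG2 cells transfected with promoter-driven reporter units, harvested 24 h post-dose. DMSO served as reference for bidirectional curve fitting.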

[12] = target: Transcriptional activator Myb (Homo sapiens) (UniProt P10242); experiment: ATG_Myb_CIS: Attagene CIS-FACTORIAL HepG2 Assay for human Myeloblastosis (Myb) Proto-Oncogene Transcription Factor (AID 2282986); settings: HepG2 Attagene CIS-FACTORIAL Myb reporter transcription; actives raise or lower the signal
Transcriptional activator Myb (Homo sapiens), sequence (P10242 whole entry, looked up): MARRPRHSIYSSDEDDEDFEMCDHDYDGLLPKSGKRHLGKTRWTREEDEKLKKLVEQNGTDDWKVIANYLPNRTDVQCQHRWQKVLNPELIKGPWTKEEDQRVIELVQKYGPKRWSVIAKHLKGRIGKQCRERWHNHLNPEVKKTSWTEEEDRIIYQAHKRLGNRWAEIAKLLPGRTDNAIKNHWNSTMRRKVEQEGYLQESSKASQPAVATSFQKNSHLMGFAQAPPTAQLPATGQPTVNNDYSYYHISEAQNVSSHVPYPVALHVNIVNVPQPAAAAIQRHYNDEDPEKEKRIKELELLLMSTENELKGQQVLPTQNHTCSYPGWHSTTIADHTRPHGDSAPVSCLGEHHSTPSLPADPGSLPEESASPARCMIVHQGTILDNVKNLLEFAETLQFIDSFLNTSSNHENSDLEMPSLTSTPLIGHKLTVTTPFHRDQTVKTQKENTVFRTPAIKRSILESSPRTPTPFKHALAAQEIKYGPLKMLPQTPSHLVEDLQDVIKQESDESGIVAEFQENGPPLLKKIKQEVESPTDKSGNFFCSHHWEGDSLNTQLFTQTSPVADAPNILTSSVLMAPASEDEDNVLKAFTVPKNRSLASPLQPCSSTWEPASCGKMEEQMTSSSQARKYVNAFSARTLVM
In short: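 Fluorescence signals from capillary electrophoresis of RT-PCR-amplified reporter cDNA give the read-out. Cells: HepG2 transfected with multiple cis-regulated reporter units. Exposure lasts 24 hours; DMSO defines baseline for gain or loss of signal.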

[13] = ATG_NFI_CIS: Attagene CIS-FACTORIAL HepG2 Assay for human Nuclear Factor I (NFI) (AID 2282989); settings: HepG2 cis-regulatory reporter, NFI response element transcription; actives raise or lower the signal
In short: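 Cells: human liver HepG2, transiently transfected with promoter-regulated reporter transcription units. Exposure 24 h. Detection: fluorescent RT-PCR products separated by capillary electrophoresis, normalised to DMSO negative control.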

[14] = target: Myc proto-oncogene protein (Homo sapiens) (UniProt P01106); experiment: ATG_Myc_CIS: Attagene CIS-FACTORIAL HepG2 Assay for human Myelocytomatosis (Myc) Proto-Oncogene Transcription Factor (AID 2282990); settings: HepG2, Attagene cis-reporter transcription factor activity; actives raise or lower the signal
Myc proto-oncogene protein (Homo sapiens), sequence (P01106 whole entry, looked up): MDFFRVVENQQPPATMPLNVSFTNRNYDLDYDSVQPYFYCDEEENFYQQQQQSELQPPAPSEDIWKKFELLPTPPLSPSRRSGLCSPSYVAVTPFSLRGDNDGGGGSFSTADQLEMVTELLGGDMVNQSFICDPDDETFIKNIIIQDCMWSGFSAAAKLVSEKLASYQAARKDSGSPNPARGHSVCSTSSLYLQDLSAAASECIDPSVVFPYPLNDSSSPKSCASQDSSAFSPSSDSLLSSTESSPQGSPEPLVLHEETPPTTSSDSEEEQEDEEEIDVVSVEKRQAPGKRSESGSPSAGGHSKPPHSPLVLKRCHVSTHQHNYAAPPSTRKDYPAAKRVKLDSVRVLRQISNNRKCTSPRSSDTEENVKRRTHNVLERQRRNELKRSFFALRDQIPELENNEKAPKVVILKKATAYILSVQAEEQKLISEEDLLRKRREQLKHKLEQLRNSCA
In short: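 Multiplexed cis-reporter transcription in HepG2 cells after 24 h chemical treatment. Reporter mRNA measured by RT-PCR and capillary electrophoresis fluorescence; activity fitted bidirectionally against DMSO control.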

[15] = ATG_Oct_MLP_CIS: Attagene CIS-FACTORIAL HepG2 Assay for human Octamer-Binding Transcription Factor (Oct) (AID 2282993); settings: HepG2 Attagene cis-factorial Oct reporter, mRNA; actives raise or lower the signal
In short: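 HepG2, transient MRTU transfection, cis promoter elements; 24 h dosing; RT-PCR/CE fluorescence read-out of reporter mRNA; fit both directions vs DMSO.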

[16] = target: Cellular tumor antigen p53 (Homo sapiens) (UniProt P04637); experiment: ATG_p53_CIS: Attagene CIS-FACTORIAL HepG2 Assay for human p53 Transcription Factor (AID 2282994); settings: HepG2 p53 cis-element reporter, Attagene mRNA; actives raise or lower the signal
Cellular tumor antigen p53 (Homo sapiens), sequence (P04637 whole entry, looked up): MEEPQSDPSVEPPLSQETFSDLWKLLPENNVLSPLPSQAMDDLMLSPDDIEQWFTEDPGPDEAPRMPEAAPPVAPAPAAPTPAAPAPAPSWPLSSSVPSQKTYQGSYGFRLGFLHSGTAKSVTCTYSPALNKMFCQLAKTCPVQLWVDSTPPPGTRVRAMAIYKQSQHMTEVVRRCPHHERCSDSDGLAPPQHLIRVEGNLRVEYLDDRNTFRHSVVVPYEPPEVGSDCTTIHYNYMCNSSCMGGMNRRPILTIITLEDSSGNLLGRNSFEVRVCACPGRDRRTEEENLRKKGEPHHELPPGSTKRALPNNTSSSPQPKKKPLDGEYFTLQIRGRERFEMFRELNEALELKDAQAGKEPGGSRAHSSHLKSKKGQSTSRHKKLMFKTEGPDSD
In short: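 Multiplexed reporter mRNA assay in human HepG2 liver cells; cis-regulated units report endogenous factor activity. Values come from bidirectional curve fitting against DMSO negative control after 24 h treatment.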

[17] = target: Nuclear receptor subfamily 1 group I member 2 (Homo sapiens) (UniProt O75469); experiment: ATG_PXR_TRANS: Attagene TRANS-FACTORIAL HepG2 Assay for human Pregnane X Receptor (PXR) (AID 2283008; active means hit-call score of the fitted dose curve at least 0.9, where 1 is the maximum)
Nuclear receptor subfamily 1 group I member 2 (Homo sapiens), sequence (O75469 whole entry, looked up, the tested form may be a part): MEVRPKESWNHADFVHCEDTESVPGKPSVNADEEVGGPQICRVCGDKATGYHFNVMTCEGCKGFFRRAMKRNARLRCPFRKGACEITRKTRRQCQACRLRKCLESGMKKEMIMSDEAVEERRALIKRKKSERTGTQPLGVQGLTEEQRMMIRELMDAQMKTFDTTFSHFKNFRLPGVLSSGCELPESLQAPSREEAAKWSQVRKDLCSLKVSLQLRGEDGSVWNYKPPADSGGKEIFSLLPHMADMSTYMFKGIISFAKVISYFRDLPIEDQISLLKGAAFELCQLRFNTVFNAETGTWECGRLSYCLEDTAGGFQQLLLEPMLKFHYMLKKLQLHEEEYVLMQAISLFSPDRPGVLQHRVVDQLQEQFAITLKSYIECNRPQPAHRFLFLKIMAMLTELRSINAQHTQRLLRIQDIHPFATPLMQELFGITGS
In short: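 Measures mRNA induction of a GAL4-UAS-driven reporter in human HepG2 cells transiently expressing PXR fused to Gal4, following 24 h treatment. DMSO served as negative control and baseline.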

[18] = ATG_XTT_Cytotoxicity: Cytotoxicity Assessment in the Attagene TRANS-FACTORIAL HepG2 Assay (AID 2283584; active means hit-call score of the fitted dose curve at least 0.9, where 1 is the maximum)
In short: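 Cells: human HepG2, transiently transfected with MRTU reporter constructs. Exposure 24 h. Readout: XTT, cell number. Baseline/neg ctrl DMSO; loss-of-signal scored.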

[19] = ATG_NRF2_ARE_CIS: Attagene CIS-FACTORIAL HepG2 Assay for human Nuclear Factor Erythroid 2 Related Factor 2 (NFR2) response to Antioxidant Response Elements (ARE) (AID 2282992); settings: HepG2 Attagene ARE/NRF2 reporter, transcription factor activity; actives raise or lower the signal
In short: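 Multiplexed reporter mRNA profiling in HepG2 after a 24 h chemical exposure. Curves fitted in both directions relative to DMSO negative control.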

[20] = target: Paired box protein Pax-6 (Homo sapiens) (UniProt P26367); experiment: ATG_Pax6_CIS: Attagene CIS-FACTORIAL HepG2 Assay for human Paired Box 6 (PAX6) (AID 2282956); settings: HepG2 CIS-FACTORIAL PAX6 reporter transcription, RNA readout; actives raise or lower the signal
Paired box protein Pax-6 (Homo sapiens), sequence (P26367 whole entry, looked up): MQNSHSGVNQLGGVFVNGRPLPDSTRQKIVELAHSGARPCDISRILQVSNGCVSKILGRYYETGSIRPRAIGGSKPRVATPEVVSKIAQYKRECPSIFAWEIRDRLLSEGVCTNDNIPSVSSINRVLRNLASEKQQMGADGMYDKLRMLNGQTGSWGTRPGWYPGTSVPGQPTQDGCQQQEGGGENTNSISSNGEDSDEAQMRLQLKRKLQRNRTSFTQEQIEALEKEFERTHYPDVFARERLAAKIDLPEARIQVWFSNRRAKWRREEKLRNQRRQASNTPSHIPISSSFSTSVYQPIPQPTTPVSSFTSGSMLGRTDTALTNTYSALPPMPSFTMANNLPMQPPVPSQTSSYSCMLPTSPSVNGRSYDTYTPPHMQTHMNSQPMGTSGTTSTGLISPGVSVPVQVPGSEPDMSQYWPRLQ
In short: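 Multiplexed cis-reporter HepG2 system; 24 h treatment; reporter mRNA read by RT-PCR/CE fluorescence; bidirectional fit vs DMSO.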

Measured: AC50

CC/C=C/CCO
not listed: [19] | [20]
inactive: all other assays above

C=C(C)C(=O)OCCCCCC
not listed: [3] | [4] | [17] | [20]
inactive: all other assays above

CC1=CCCC(C)(C)C12CCC(C)O2 (centres undefined)
active: [17] 2.53 µM
not listed: [19]
inactive: all other assays above

Cc1ccccc1S(N)(=O)=O
not listed: [4]
inactive: all other assays above

CC(C)=CCOC(=O)c1ccccc1
not listed: [4] | [19]
inactive: all other assays above

O=S(=O)(O)c1cccc2ccccc12
not listed: [18]
inactive: all other assays above

O=C(O)c1ccccc1C(=O)O
not listed: [3] | [17]
inactive: all other assays above

OCCOCCOCCOCCOCCO
not listed: [17]
inactive: all other assays above

CN(C)N=Nc1ccccc1
active: [19] 177 µM
not listed: [4]
inactive: all other assays above

C=CCOCC(CC)(CO)COCC=C
not listed: [3]
inactive: all other assays above

O=C(O)c1nc(Cl)c(Cl)c(Cl)c1Cl
active: [19] 15.3 µM
not listed: [16] | [18] | [20]
inactive: all other assays above

CCO[Si](OCC)(OCC)c1ccccc1
not listed: [18] | [20]
inactive: all other assays above

NCc1ccccc1
not listed: [17]
inactive: all other assays above

CC(C)CC(=O)CC(C)C
not listed: [20]
inactive: all other assays above

CCCC(=O)OC
not listed: [3] | [18] | [20]
inactive: all other assays above
